Source: PubChem BioAssay
HTT ATP protect: protects HTT-Q103 PC12 cells, measured by ATP; PC12 HTT-Q103 induced, cytoprotection, ATP luminescence, 40 h; Potency, µM (top dose mostly 56.4 µM), without a hit: cytoprotection (ATP increase), usual class: activators; hit rate 0.14% among 230,000; AID 1471; also: % of control where 0% means no effect; nearly all actives have a fitted effect of over 45% in size
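ATP quantification (ATPlite) reports survival of PC12 cells in which tebufenozide, 100 nM final, switches on Htt exon 1 with 103 glutamines linked to GFP; compounds are titrated.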
Luc counter: counter-screen: inhibitors of Kinase-Glo firefly luciferase | Q27757 | hit rate 0.28% among 200,000 | AID 1379 | Kinase-Glo luciferase, ATP luminescence, 8 min | Potency, µM (highest dose often 38.3 µM), without a hit: top-dose activity change, negative = inhibition, hits mostly inhibitors; also: % is scaled to controls: 0 for no effect and ±100 for the full control effect; nearly all actives have a fitted effect of over 60% in size
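Recombinant Kinase-Glo luciferase, 10 uM ATP (linear range), luciferin; imidazole pH 7.2 / KCl / MgCl2 / Tween / BSA buffer; 8 min RT; luminescence.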
HTT aggregate: reduces HttQ103-GFP aggregates in PC12 cells; hit rate 1.1% among 220,000; PC12 HttQ103-GFP aggregates, Acumen cytometry, 40 h; Potency, µM (series often up to 46.1 µM), for the others: at the highest dose activity change, negative = inhibition, most hits filed as inhibitors; AID 1688; also: % is scaled to controls: 0 for no effect and ±100 for the full control effect; nearly all actives have a fitted effect of over 60% in size
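Ecdysone-promoter PC12 model expressing HTT exon 1 Q103 fused to GFP, induced by tebufenozide at 100 nM final. Compounds titrated; aggregates sized 1–25 µm scored on a 488 nm laser cytometer.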
Lamin A splicing: changes lamin A minigene splicing in HeLa cells; HeLa LMNA splicing GFP/RFP minigene ratio, 48 h; Potency, µM (doses to about 46.1 µM), without a hit: at the top dose ratio change, negative = inhibition, usual class: inhibitors; hit rate 0.01% among 200,000; AID 1487; active = well fitted inhibition curve with a large enough effect in the signal ratio, with a control signal flat, not every such curve was filed as active; inconclusive = small, poorly fitted or top-dose-only effect, or effect the other way, or a change in a side signal; the % refers to the signal ratio; also: % is scaled to controls: 0 for no effect and ±100 for the full control effect
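S3 HeLa cells stably expressing lamin A-EGFP splicing minigene plus DsRed2, 600 cells/well, 48 h compound exposure at 37C. Laser-scanning cytometry; analysed as GFP (500-530 nm)/RFP (575-640 nm) total intensity ratio; 0.5% DMSO vehicle.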
HPGD block: blocks human HPGD enzyme activity; purified HPGD, NADH fluorescence kinetic, PGE2 substrate; Potency, µM, for inactives: at the top dose activity change, negative = inhibition, actives largely listed as inhibitors; hit rate 4.3% among 150,000; P15428; AID 894; active = well fitted inhibition curve with a large enough effect, not every such curve was filed as active; inconclusive = small, poorly fitted or top-dose-only effect, or another doubt; inactive = no such curve, though single readings can be large or run the other way; also: % is scaled to controls: 0 for no effect and ±100 for the full control effect
Target sequence (P15428 whole entry, looked up): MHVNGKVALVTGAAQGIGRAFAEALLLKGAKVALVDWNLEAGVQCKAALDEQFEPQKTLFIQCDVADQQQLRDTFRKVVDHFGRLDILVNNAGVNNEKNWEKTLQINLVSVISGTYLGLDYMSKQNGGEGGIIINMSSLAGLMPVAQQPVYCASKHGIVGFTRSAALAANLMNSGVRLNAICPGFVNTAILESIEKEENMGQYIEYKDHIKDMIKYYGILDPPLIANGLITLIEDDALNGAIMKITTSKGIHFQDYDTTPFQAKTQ
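20 nM HPGD preincubated 15 min at room temperature with compound in 50 mM Tris-HCl pH 8, 0.01% Tween 20. Started with 1 mM NAD+ and 30 uM prostaglandin E2; NADH fluorescence (360/450 nm) read 5 times over 30-s intervals, last minus first.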
ALDH1A1 block: inhibitors of human aldehyde dehydrogenase 1A1; Purified ALDH1A1, NADH fluorescence, propionaldehyde substrate; Potency, µM (titrated, usually from 75.3 µM), without a hit: at the top dose activity, negative = inhibition, actives largely listed as inhibitors; hit rate 7.3% among 220,000; AID 1030; active = well fitted inhibition curve with a large enough effect, not every such curve was filed as active; inconclusive = small, poorly fitted or top-dose-only effect, or another doubt; inactive = no such curve, though single readings can be large or run the other way;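 also: plate controls were no enzyme wells and a reference inhibitor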
Target sequence (P00352 whole entry, looked up): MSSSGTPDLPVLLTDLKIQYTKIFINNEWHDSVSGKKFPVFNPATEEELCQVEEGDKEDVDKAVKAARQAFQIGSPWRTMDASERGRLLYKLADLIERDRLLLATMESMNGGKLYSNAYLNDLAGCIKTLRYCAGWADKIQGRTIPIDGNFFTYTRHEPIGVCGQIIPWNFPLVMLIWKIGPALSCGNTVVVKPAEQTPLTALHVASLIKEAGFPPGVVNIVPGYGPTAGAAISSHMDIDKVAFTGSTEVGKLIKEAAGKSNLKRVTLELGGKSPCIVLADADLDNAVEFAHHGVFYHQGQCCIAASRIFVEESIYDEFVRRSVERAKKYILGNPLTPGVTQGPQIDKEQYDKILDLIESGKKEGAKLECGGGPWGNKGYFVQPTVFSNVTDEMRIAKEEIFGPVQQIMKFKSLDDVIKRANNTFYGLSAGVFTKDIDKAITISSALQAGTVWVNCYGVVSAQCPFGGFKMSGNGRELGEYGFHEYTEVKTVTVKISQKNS
An asterisk follows results filed as active; ? = inconclusive; . = no result given; [ ] = remark or other dose. In the library only some 9% were active in any assay of this set; here they are far more common. Unless noted, calls follow the shape of the dose curve; as a rule, active = well fitted curve in the direction sought with a large enough effect; inconclusive = small, poorly fitted or top-dose-only effect, or another doubt; inactive = no such curve, though single readings can be large; an effect the other way counts as inactive or inconclusive. Potency is read from the fitted curve at half-maximal effect.

SMILES	HTT ATP protect	Luc counter	HTT aggregate	Lamin A splicing	HPGD block	ALDH1A1 block
O=C(c1ccc2ccccc2c1)N1CCN(c2ccccc2)CC1	-6%	-1%	-3%	?	-3%	3%
CCCCc1c(C)nc2ccccc2c1SCCC#N	-4%[10 µM]	5%	-29%	-8%	-26%	7.1µM*
Cc1cc(NC(=O)/C=C\C(=O)O)c([N+](=O)[O-])cc1C	-17%[10 µM]	.	-16%[9.22 µM]	.	.	.
CCC(C)(C)NC(=O)CCn1c(-c2ccccc2)cc(C(C)=O)c1C	-20%	3%	1%	.	.	-10%
COc1cccc(C(c2c(C)[nH]n(-c3ccccc3)c2=O)c2c(C)[nH]n(-c3ccccc3)c2=O)c1OC	0%[10 µM]	0%	7%	-14%	22µM*	3.5µM*
CCc1ccc(C2CC(c3ccco3)=NN2S(C)(=O)=O)cc1 (centres undefined)	-36%	11µM*	-13%	13%[0.0737 µM]	-4%	?
N#Cc1cc([N+](=O)[O-])ccc1NC(=O)COC(=O)C12CC3CC(CC(C3)C1)C2	-9%	5%	-18%	.	.	22µM*
COc1ccc(C(=O)NC(CC(=O)O)c2cc([N+](=O)[O-])ccc2Cl)c(SC)c1 (centres undefined)	-32%	12%	16%	19%[9.22 µM]	.	8.9µM*
O=C1C(Cl)=C(NC2CCc3ccccc32)C(=O)c2ncccc21 (centres undefined)	-92%	-5%	.	.	-9%	11µM*
Nc1ncnc2c1ncn2[C@@H]1O[C@H](COP(=O)(O)OP(=O)(O)O)[C@@H](O)[C@H]1O	-19%	5µM*	.	.	-4%	1%
Cc1nn(C)cc1/C=N/NC(=S)Nc1ccccc1	-26%	-14%	19%	-3%	28µM*	25µM*
COc1ccc(N(C(=O)CNC(=O)c2cccs2)C(C(=O)NCC2CCCO2)c2ccc(OC)c(OC)c2)cc1 (centres undefined)	.	-3%	.	17%[46 µM]	.	13%
CC(NCc1ccncc1)C12CC3CC(CC(C3)C1)C2 (centres undefined)	.	1%	.	.	.	3%
Cc1cc(C)nc(N/C(=N/S(=O)(=O)Cc2ccccc2)Nc2ccccc2)n1	.	0%	13%	-6%	-13%	13µM*
COC(=O)c1c(NC(=S)Nc2ccc(C(=O)N3CCOCC3)cc2)sc2c1CCC2	.	-1%	9%	.	.	3.5µM*
O=S(=O)(c1cccc(S(=O)(=O)N2CCCC2)c1)c1cccc(S(=O)(=O)N2CCCC2)c1	-5%	16%	2%	-8%	6%	?
CCCCCCn1c2c(c(=N)c3c1CCC3)CCC2	-17%[0.074 µM]	-1%	1.8µM*	?	-5%	?
Nc1ccc2oc(-c3cccc4ccccc34)nc2c1	-32%	-6%	-2%	1%	22µM*	?
CC(C)c1ccc(-n2nc3ccc(N)cc3n2)cc1	-30%[10 µM]	-11%	14%[9.22 µM]	.	.	?
COC(=O)c1c(NC(=O)C(C)(C)C)sc2c1C(C(=O)OC)CC2 (centres undefined)	-8%	-4%	6%	7%	?	?
O=C(O)c1ccc(C(=O)c2ccc3c(c2)C(=O)N(Cc2ccco2)C3=O)cc1	-4%	-2%	-4%	12%	8.9µM*	11µM*
CCC(=O)c1ccc(OCC(O)Cn2c(C)nc3ccccc32)cc1 (centres undefined)	-14%[10 µM]	0%	11µM*	?	-14%	4%
N/C(Cc1ccc(Cl)cc1Cl)=N\OC(=O)c1ccc(Br)o1	25%[10 µM]	.	4%[9.22 µM]	-12%[46 µM]	.	.
CC(=O)C1=C(C)NC2=C(C(=O)c3ccccc32)C1c1ccccc1 (centres undefined)	-8%	-4%	2%	-7%[46 µM]	.	?
COc1ccc(CN2C(=O)NC3(CCOc4ccccc43)C2=O)cc1F (centres undefined)	-32%[10 µM]	4%	1%	-19%	-4%	-14%
SMILES	HTT ATP protect	Luc counter	HTT aggregate	Lamin A splicing	HPGD block	ALDH1A1 block
Cc1ccc(O)c(CNn2cnnc2)c1	17%[10 µM]	0%	1%	-11%	-8%	-1%
O=C(c1cn(-c2ccccc2)nc1-c1cccc([N+](=O)[O-])c1)N1CCCCC1	-47%	4%	-6%	?	.	?
O=C(c1cccnc1)N1CCc2ccccc21	-6%	-1%	4%	-11%	0%	1%
N#Cc1ccccc1NC(=O)COC(=O)CCc1ccc(S(=O)(=O)N2CCCCC2)cc1	-4%[10 µM]	0%	13%	1%	-13%	?
COc1ccc(C(=O)Nc2ccc(C(=O)OCC(=O)c3cccc4ccccc34)cc2)cc1	2%[10 µM]	.	12%	-3%	.	-1%
CCCSc1nnc(NC(=O)Cc2ccc(OC)c(OC)c2)s1	-17%	-2%	-9%	?	.	?
Cc1cc(C)c(O)c(N)c1	8%[10 µM]	-5%	10%[9.22 µM]	?	.	25µM*
O=C(c1ccccc1)c1ccc(-c2ccc(O)cc2)cc1	-12%[10 µM]	.	-7%[9.22 µM]	?	.	-12%
CCCC(=O)Nc1nc(C)c(-c2csc(Nc3ccccc3C)n2)s1	-29%	1%	23%	4%	32µM*	10µM*
Cc1cc(C)c(S(=O)(=O)c2ccccc2C)c(SCC(C)C)n1	19%[10 µM]	4%	-6%	-4%	-15%	?
COc1cc(NC(=O)CCc2nc(-c3cccs3)no2)cc(OC)c1OC	-14%	0%	-23%	?	-6%	2%
Cc1ccc(NC(=S)Nc2ccc(C(C)C)cc2)cc1S(=O)(=O)N1CCCCCC1	-33%[10 µM]	3%	-6%	?	?	18µM*
Cc1[nH][nH]c(=O)c1C(c1ccc(-c2ccc(F)cc2)o1)c1c(C)[nH][nH]c1=O	-3%[10 µM]	3%	21%[9.22 µM]	?	.	25µM*
CCc1nc(OCc2ccccc2)c2sc3nc4c(cc3c2n1)COC(C)(C)C4	-13%	-3%	-10%	5%	-25%	0.79µM*
O=C(COc1ccc(Cl)cc1Cl)NC(=S)N1CCCc2ccccc21	13%	2%	?	?	22µM*	7.5µM*
NC1=NC(=O)CC(C(=O)NCCc2ccccc2)S1 (centres undefined)	-3%[10 µM]	-5%	-2%	14%	6%	13µM*
N/C(Cc1cccc2ccccc12)=N\OC(=O)Cc1cccs1	-1%[0.074 µM]	-9%	-6%	?	28µM*	?
COC(=O)c1c(-c2c(Cl)cccc2Cl)noc1C(=O)NN	-5%[10 µM]	.	19%[9.22 µM]	.	.	?
COc1ccc(C(=O)CCC(C)(C)[N+](=O)[O-])cc1OC	-5%[10 µM]	2%	17%	5%[46 µM]	.	8.9µM*
CCN(CC)C(=O)c1sc(NC(=O)c2ccc3c(c2)OCO3)c(C#N)c1C	-9%	-2%	-1%	-10%	6.3µM*	?
